Source: PubChem BioAssay
SENP8 block-1: blocks the human protease SENP8. Q96LD8. purified SENP8, Z-RLRGG-aminoluciferin cleavage, luminescence. inhibition, % at 10 µM. 1.2% of 330,000 active. AID 2540; in the data active means inhibition above about 50%
SENP6 inh: blocks the human protease SENP6. Recombinant SENP6 catalytic domain, aminoluciferin luminescence. inhibition, % at 10 µM. 1.8% of 330,000 active. AID 2599;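 active means inhibition above about 50% at the single tested dose, limit read from the data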
SENP7 block: SENP7 protease inhibition; 1.5% of 330,000 active; Q9BQF6; recombinant SENP7, Z-RLRGG-aminoluciferin luminescence, 40 min; inhibition, % at 5 µM;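 active means inhibition above about 50% at the single test dose, limit read from the data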
EBI2 block: antagonists of human EBI2 receptor; inhibition, % at 5 µM; P32249; 0.81% of 360,000 active; EBI2 beta-arrestin recruitment, luminescence, 7a,25-OHC stimulated; AID 651636; in the data active means inhibition above about 38%;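 further: enzyme fragment complementation signal reports receptor beta-arrestin coupling in cells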
Target sequence (P32249 whole entry, looked up, the tested form may be a part): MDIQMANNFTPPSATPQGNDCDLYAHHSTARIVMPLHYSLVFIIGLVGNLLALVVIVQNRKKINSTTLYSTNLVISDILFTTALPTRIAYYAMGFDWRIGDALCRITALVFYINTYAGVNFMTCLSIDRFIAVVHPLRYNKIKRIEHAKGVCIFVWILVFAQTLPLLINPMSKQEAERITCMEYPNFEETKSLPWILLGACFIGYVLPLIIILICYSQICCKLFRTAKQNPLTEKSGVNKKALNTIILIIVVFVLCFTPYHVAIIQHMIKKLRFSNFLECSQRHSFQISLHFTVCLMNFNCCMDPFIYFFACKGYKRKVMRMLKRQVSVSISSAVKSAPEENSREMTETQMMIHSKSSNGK
AHR act: activators of human aryl hydrocarbon receptor. P35869. AHR-responsive luciferase reporter cells, luminescence. activation, % at 5 µM. 2.5% of 320,000 active. AID 2796; in the data active means activation above about 47%
SENP8 block-2: blocks human SENP8 cleavage of Nedd8 substrate; recombinant SENP8, Nedd8 substrate fluorescence; inhibition, % at 20 µM; 0.64% of 360,000 active; AID 602440; in the data active means inhibition mostly above about 40%, no sharp cut-off; inactive means mostly below about 27%
SENP8 conf: confirmation of human SENP8 protease inhibitors; shares compounds with SENP7 block; Recombinant SENP8, Z-RLRGG-aminoluciferin luminescence, 60 min; inhibition, % at 12.5 µM; 40% of 6,200 active;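 active means mean inhibition across replicates above about 50%, limit read from the data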
SENP6 conf: confirmation of human SENP6 protease inhibitors; shares compounds with SENP7 block; recombinant SENP6, Z-RLRGG-aminoluciferin luminescence; inhibition, % at 12.5 µM; 58% of 6,200 active; AID 488915
SENP7 confirm: human SENP7 inhibition, confirmed | recombinant SENP7, Z-RLRGG-aminoluciferin luminescence, 40 min | AID 488917 | 69% of 6,200 active | inhibition, % at 12.5 µM | shares compounds with SENP7 block
Casp3 SENP sel: caspase-3 inhibition (SENP selectivity assay) | AID 488918 | shares compounds with SENP7 block | inhibition, % at 12.5 µM | purified caspase-3, Z-DEVD-aminoluciferin luminescence, 60 min | 60% of 6,200 active;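 active means mean inhibition above about 50%, limit read from the data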
Luc interf: interferes with luciferase luminescence in SENP counter-screen; shares compounds with SENP7 block; AID 488919; inhibition, % at 12.5 µM; 39% of 6,200 active; Pre-incubated SENP8/Z-RLRGG-aminoluciferin, luciferase luminescence interference;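 active means mean inhibition above about 50% when retested at one dose, limit read from the data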
Each line names hits and unclear results; the compound was inactive in the other large screens (follow-up assays come after a bar, where shown). Shown are actives, neighbours in structure and some others; about 5% of the full set was active somewhere.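 How the source made its calls, unless noted: active means mean inhibition above about 50% in the one-dose retest (limit read from the data); inactive means the rest.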

CCN(CC)C(=O)CSc1nnc(-c2ccccn2)n1-c1ccccc1OC	none
CCc1ccc(-c2cc3c(=O)n(CC(=O)NCCN4CCCCC4C)nc(C)n3n2)cc1 (configuration not stated)	none
Oc1ccccc1N=Nc1ccccc1O	none (no result: SENP8 block-1, SENP6 inh, SENP7 block, AHR act)
CN1c2ccsc2C(O)=C(C(=S)Nc2ccc(F)c(Cl)c2)S1(=O)=O	SENP6 inh 61.3 | SENP8 conf inactive | SENP6 conf inactive | SENP7 confirm inactive | Casp3 SENP sel inactive | Luc interf inactive
CCOc1ccc(NC(=O)Nc2ccccc2C(N)=O)cc1	SENP8 block-1 91.2, SENP6 inh 98.5, SENP7 block 100.0 | SENP8 conf 95.3 | SENP6 conf 97.1 | SENP7 confirm 102.5 | Casp3 SENP sel 97.8 | Luc interf inactive
O=C(c1cccs1)N1CCC(c2nc3c(nnn3Cc3ccccc3Cl)c(=O)[nH]2)CC1	none
Cn1c(Cl)nc2ccccc21	none
C=CCNC(=O)c1ccc(NC(=O)C2=CSCCO2)cc1	SENP8 block-1 69, SENP6 inh 73, SENP7 block 77 | SENP8 conf 74 | SENP6 conf 72 | SENP7 confirm 93 | Casp3 SENP sel 90 | Luc interf 73
COC(=O)[C@@]12C[C@@H](CC(=O)NCC3CCCCC3)C(=O)N(CCc3ccc(OC)c(OC)c3)C1=CCC(C)(C)C2	none (no result: SENP8 block-1, SENP6 inh, SENP7 block, AHR act)
COc1ccc(OCCN2CCN(C(=O)c3ccc(OC)cc3)CC2)cc1	none
CC1=NN(c2nc3ccccc3[nH]2)C(=O)/C1=C/N(C)C	SENP8 block-1 92, SENP6 inh 88, SENP7 block 96 | SENP8 conf 88 | SENP6 conf 84 | SENP7 confirm 98 | Casp3 SENP sel 97 | Luc interf 91
COc1ccc(-c2ccnc(-c3ccncc3)n2)cc1	none
CC(=O)c1ccc(N2CCN(C(=O)Cn3cnc(S(=O)(=O)N4CCCCC4)c3)CC2)cc1	none
Cc1csc(NC(=O)Cc2coc3cc(C)c(C(C)C)cc23)n1	none
COc1ccc(-c2ccc(C(=O)NCc3ccc(N4CCN(C)CC4)cc3)c3occc23)c(C)c1	none (no result: SENP8 block-1, SENP6 inh, SENP7 block, AHR act)
COc1ccc(C(=O)NCC(=O)N/N=C/c2ccco2)cc1OC	SENP6 inh 101.2 | SENP8 conf inactive | SENP6 conf inactive | SENP7 confirm inactive | Casp3 SENP sel inactive | Luc interf inactive
CCC(=O)Nc1cnc(NC(=O)c2cccc(F)c2)cc1C	SENP6 inh 58, SENP7 block 59 | SENP8 conf inactive | SENP6 conf inactive | SENP7 confirm 78 | Casp3 SENP sel 83 | Luc interf inactive
CC(=O)Nc1cccc(NC(=O)Nc2ccc(F)cc2F)c1	none
O=C(Nc1ccc2c(c1)OCO2)c1c(F)c(F)c(F)c(F)c1F	none
CC(=O)Nc1ccc2nc(-c3ccccn3)[nH]c2c1	none
Cn1nccc1C(=O)Nc1ccc2c(c1)OCCO2	SENP8 block-1 55, SENP6 inh 81, SENP7 block 71 | SENP8 conf 58 | SENP6 conf 58 | SENP7 confirm 88 | Casp3 SENP sel 88 | Luc interf 65
COc1ccc(-n2c3nc4ccccc4nc3c3c(=N)oc(C)nc32)cc1	SENP8 block-1 63, SENP6 inh 90, SENP7 block 75 | SENP8 conf inactive | SENP6 conf inactive | SENP7 confirm inactive | Casp3 SENP sel inactive | Luc interf inactive
O=C(Nc1sc2c(c1C(=O)O)CCC2)c1ccccc1	SENP8 block-1 94.1, SENP6 inh 88.1, SENP7 block 92.2 | SENP8 conf inactive | SENP6 conf 98.6 | SENP7 confirm 102.8 | Casp3 SENP sel 97.3 | Luc interf 85.2
